Among the data in PubChem BioAssay are inhibition values, retold here.

The term inhibition denotes the share of the control response that was lost under treatment.

Unmarked numbers belong to inactive results. Active and inactive are the calls of the source.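 The calls were made as follows, unless noted: active = mean inhibition above 46.5%, the solvent-only control mean plus 3 SD; inactive = the rest.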

The target of assay [1] is Nuclear receptor coactivator 3 (Homo sapiens) (UniProt Q9Y6Q9). The assay can be described thus: SRC3 coactivator transcriptional activity inhibitors, confirmation, cell-based, luminescence, quadruplicate (AID 588792;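 active = mean inhibition over 43.08%, the solvent-only control mean plus 3 SD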;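 also: 0% = DMSO treated cells and 100% = gossypol at 36 µM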). Conditions: HEK293 GAL4-SRC3 luciferase reporter, at 3.6 µM, active compounds read high.
Assay [2] relates to transactivating tegument protein VP16 (Human herpesvirus 1), Gal4-VP16 luciferase reporter. Put plainly: VP16 transactivation inhibitors, counter-screen for SRC3 inhibitor project, cell-based, luminescence, high throughput (AID 588794; in the data active = inhibition above about 30%). The note with it: mammalian cells, VP16-driven luciferase reporter luminescence; at 3.6 µM; active compounds read high. (In general: A counterscreen serves to expose hits that act by an unwanted route or on another target.)

Assay [3] has as its target Nuclear receptor coactivator 1 (Homo sapiens) (UniProt Q15788). The assay can be described thus: SRC1 coactivator transcriptional activity inhibitors, confirmation, cell-based, luminescence, quadruplicate (AID 588820;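 active = mean inhibition above 46.68%, the untreated control wells mean plus 3 SD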;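 also: 0% = DMSO wells and 100% = gossypol 36 µM treated wells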). Conditions: HEK293 GAL4-SRC1 luciferase reporter, at 3.6 µM, active compounds read high. On the technique in general: In a reporter assay the amount or activity of a reporter protein is the signal.

Assay [4] can be described thus: VP16 transactivation inhibitors, counter-screen for SRC1 inhibitor project, cell-based, luminescence, high throughput (AID 588824; in the data active = inhibition above about 25%). Conditions: cell-based VP16 transactivation luciferase luminescence; at 3.6 µM; active compounds read high.
A short description of assay [5]: StAR promoter reporter inhibitors, counter-screen for LRH-1 inverse agonist project, cell-based, luminescence, high throughput (AID 651611; in the data active = inhibition above about 28%). The note with it: StAR promoter luciferase reporter counterscreen, at 3.6 µM, active compounds read high.
Assay [6] deals with Nuclear receptor subfamily 5 group A member 2 (Homo sapiens) (UniProt O00482). Put plainly: LRH-1 (NR5A2) inverse agonists, retest, confirmation, cell-based, luminescence (AID 651613; in the data active = inhibition above about 42%;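 also: HEK293T cells co-transfected with LRH-1 and StAR promoter luciferase reporter; 0% = vehicle wells and 100% = parental cells lacking receptor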). The note with it: cell-based LRH-1 luciferase reporter, inverse agonism; at 3.6 µM; active compounds read high.
In assay [7] the target is Steroidogenic factor 1 (Homo sapiens) (UniProt Q13285). Put plainly: SF1 (NR5A1) inverse agonists, counter-screen for LRH-1 inverse agonist project, cell-based, luminescence, high throughput (AID 651614; in the data active = inhibition above about 44%;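 also: cells cotransfected with StAR promoter reporter and SF1 expression vector; 0% = vehicle on cells with receptor and 100% = vehicle on cells lacking receptor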). The note with it: cell-based SF1 luciferase reporter, at 3.6 µM, active compounds read high.
The nature of assay [8]: VP16 transactivation reporter inhibitors, counter-screen for LRH-1 inverse agonist project, cell-based, luminescence, high throughput (AID 651615; in the data active = inhibition above about 33%). The note with it: Gal4-VP16 luciferase reporter cells, at 3.6 µM, active compounds read high.
Assay [9] concerns transactivating tegument protein VP16 (Human herpesvirus 1). Put plainly: VP16 transactivation reporter inhibitors, counter-screen for SRC2 inhibitor project, cell-based, luminescence, single concentration (AID 652007; in the data active = inhibition above about 36%). The note with it: cell-based VP16 transactivation luciferase reporter, at 8.9 µM, active compounds read high.
Assay [10] deals with Nuclear receptor coactivator 2 (Homo sapiens) (UniProt Q15596). The assay can be described thus: SRC2 coactivator transcriptional activity inhibitors, confirmation, cell-based, luminescence, HEK293, triplicate (AID 652008).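 Also: 0% = DMSO-treated cells and 100% = Gossypol at 36 µM.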 The note with it: HEK293 GAL4-SRC2 luciferase reporter, at 8.9 µM, active compounds read high.
Chain of Nuclear receptor coactivator 2 (Homo sapiens) (Q15596 whole entry, looked up, the tested form may be a part): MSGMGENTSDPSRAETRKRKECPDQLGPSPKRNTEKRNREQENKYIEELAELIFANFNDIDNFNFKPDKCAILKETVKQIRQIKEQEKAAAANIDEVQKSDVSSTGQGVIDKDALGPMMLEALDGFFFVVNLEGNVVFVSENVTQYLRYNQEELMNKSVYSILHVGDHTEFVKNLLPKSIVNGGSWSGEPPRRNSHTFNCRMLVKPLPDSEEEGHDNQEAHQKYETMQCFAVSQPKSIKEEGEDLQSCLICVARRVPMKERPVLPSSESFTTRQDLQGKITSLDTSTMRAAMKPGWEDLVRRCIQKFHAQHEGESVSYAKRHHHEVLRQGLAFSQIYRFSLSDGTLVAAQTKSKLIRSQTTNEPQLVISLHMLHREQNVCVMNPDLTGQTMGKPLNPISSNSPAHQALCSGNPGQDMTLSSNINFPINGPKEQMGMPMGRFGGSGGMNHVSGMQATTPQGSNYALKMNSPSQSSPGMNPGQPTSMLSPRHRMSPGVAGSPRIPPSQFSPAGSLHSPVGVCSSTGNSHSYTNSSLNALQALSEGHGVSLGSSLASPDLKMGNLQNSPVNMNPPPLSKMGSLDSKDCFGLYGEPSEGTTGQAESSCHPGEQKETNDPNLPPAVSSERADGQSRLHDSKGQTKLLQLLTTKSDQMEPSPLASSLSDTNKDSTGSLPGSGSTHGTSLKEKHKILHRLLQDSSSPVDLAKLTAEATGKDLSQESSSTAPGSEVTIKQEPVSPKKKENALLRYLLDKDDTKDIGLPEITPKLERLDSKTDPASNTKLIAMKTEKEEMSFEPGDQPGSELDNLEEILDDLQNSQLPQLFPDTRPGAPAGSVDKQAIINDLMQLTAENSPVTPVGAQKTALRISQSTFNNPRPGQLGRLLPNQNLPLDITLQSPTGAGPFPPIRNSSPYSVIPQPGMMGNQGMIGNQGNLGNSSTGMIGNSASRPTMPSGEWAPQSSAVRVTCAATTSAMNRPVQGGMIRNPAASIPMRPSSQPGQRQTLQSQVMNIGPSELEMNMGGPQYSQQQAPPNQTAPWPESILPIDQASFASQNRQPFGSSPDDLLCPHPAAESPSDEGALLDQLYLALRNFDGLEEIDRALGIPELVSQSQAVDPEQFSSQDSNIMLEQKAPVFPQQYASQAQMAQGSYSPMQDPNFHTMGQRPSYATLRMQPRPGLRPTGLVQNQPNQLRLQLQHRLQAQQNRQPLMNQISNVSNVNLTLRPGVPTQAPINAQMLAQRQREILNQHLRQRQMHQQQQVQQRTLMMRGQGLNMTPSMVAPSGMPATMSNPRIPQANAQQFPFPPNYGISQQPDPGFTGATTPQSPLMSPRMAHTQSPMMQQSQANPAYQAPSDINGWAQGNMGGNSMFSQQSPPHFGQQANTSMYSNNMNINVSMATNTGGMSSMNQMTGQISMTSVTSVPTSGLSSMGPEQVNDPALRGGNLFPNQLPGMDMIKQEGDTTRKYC

Chain of Nuclear receptor subfamily 5 group A member 2 (Homo sapiens) (O00482 whole entry, looked up): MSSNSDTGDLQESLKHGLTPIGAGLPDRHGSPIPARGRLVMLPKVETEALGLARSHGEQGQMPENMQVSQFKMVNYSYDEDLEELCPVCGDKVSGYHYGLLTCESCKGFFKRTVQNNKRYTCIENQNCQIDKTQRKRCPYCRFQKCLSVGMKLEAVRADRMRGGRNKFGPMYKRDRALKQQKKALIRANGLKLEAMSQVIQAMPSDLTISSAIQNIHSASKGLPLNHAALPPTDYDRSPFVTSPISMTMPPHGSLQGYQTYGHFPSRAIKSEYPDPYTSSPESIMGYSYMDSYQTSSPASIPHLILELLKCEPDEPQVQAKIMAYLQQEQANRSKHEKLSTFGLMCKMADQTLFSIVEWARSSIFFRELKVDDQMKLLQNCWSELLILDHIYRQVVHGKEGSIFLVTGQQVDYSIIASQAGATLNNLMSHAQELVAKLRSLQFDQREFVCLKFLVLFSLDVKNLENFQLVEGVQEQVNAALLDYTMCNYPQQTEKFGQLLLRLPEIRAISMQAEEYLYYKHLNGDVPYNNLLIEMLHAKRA
Chain of Steroidogenic factor 1 (Homo sapiens) (Q13285 whole entry, looked up, the tested form may be a part): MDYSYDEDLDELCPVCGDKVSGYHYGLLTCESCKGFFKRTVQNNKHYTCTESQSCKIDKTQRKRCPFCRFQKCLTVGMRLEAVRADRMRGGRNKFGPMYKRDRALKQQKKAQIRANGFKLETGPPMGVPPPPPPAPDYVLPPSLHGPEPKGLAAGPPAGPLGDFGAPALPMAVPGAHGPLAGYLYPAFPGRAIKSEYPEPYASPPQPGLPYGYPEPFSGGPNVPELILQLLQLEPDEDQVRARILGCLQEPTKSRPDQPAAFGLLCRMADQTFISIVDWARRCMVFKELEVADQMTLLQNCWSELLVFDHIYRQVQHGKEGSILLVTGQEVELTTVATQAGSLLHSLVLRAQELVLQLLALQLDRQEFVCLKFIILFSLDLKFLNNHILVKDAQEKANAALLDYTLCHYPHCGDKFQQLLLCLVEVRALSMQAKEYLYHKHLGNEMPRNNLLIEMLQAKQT
Chain of Nuclear receptor coactivator 1 (Homo sapiens) (Q15788 whole entry, looked up, the tested form may be a part): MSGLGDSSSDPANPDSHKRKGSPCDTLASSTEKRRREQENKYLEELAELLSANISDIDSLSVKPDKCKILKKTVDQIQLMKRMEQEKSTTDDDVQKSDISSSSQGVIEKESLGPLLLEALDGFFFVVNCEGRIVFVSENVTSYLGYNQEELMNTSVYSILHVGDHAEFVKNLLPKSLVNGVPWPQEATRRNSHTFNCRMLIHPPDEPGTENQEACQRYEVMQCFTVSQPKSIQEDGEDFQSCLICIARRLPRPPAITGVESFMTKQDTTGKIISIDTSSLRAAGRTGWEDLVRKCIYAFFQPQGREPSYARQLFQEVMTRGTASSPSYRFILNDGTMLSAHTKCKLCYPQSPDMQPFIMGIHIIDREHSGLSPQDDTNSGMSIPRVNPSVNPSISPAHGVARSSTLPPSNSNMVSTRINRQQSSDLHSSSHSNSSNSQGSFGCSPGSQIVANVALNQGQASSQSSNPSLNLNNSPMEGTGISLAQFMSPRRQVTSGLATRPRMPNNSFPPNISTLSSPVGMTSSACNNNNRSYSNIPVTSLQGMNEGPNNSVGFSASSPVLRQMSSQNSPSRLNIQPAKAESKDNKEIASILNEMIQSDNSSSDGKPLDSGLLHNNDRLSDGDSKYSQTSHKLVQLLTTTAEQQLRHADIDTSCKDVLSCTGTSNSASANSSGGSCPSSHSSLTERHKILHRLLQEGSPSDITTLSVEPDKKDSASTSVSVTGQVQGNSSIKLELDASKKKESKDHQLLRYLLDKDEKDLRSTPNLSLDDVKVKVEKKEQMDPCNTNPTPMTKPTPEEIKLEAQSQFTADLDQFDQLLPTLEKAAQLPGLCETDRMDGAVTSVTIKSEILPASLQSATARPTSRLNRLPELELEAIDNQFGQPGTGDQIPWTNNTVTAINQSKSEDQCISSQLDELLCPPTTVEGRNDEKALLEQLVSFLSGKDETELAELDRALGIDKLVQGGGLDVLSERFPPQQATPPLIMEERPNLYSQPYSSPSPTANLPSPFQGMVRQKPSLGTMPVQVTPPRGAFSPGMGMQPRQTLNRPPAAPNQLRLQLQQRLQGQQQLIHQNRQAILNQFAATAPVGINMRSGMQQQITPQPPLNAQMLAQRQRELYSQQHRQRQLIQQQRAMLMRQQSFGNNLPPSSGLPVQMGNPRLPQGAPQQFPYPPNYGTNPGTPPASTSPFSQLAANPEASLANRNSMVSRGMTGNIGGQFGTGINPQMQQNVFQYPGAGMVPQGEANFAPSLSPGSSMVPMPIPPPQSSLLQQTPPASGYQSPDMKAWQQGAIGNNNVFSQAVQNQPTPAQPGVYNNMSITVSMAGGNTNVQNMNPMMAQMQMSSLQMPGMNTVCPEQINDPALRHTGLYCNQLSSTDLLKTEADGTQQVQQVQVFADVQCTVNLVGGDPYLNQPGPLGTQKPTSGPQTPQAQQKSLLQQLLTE

On to `Cc1nn(-c2nc3ccccc3[nH]2)c(=O)c2ccccc12`, for which the inhibition in assay [1] is 72.3% (active); in assay [2], 65% (active); in assay [3], 47.4% (active); in [4], 68.3% (active); in assay [5] it was 69.2% (active); in assay [6], 63.9% (active). The inhibition was 78.8% (active) in assay [7], 59.3% (active) in assay [8], 82.9% (active) in assay [9] and 89.3% (active) in [10].
With `NC(=S)NN=C1c2cc(OCCN3CCOCC3)ccc2-c2ccc(OCCN3CCOCC3)cc21`, the inhibition was 53.8% (active) in assay [1]; 68.8% (active) in assay [2]; 8.8% in assay [3]; 65.2% (active) in [4]; 89.9% (active) in [5]; 96.3% (active) in [6]. Besides, the inhibition in [7] is 82.2% (active); in assay [8], 91.7% (active); in [9], 68.6% (active); in assay [10] it was 58.9% (active).
As for `O=C(NCc1cccnc1)/C(=C\c1ccc(-c2ccc(Br)cc2)o1)S(=O)(=O)c1ccccc1`, the inhibition in [1] was 72.6% (active); in [2], 56.9% (active); in assay [3], 51.7% (active); in assay [4], 55.1% (active); in [5], 62.3% (active); in assay [6], 92.3% (active). The inhibition in assay [7] is 82% (active); in [8], 80.8% (active); in [9], 71.1% (active); in [10], 68.7% (active).
For the compound `CC1CCCN(c2ncnc3c2cnn3-c2ccc(Cl)cc2)C1` (stereo not given), the inhibition was 88.7% (active) in assay [1]; 84.3% (active) in assay [2]; 74.4% (active) in [3]; 71.4% (active) in assay [4]; 80.3% (active) in [5]; 60.3% (active) in assay [6]. For the same compound, the inhibition was 79.2% (active) in assay [7], 66.5% (active) in assay [8], 82% (active) in assay [9] and 93.9% (active) in assay [10].
Regarding `CC(C)(C)c1ccc(C(=O)Nc2ccc(CC(=O)O)cc2)o1`, the inhibition in [1] is 54.1% (active); in [2] it was 40% (active); in assay [3], 37.9%; in assay [4], 42% (active); in assay [5], 45.1% (active); in assay [6], 52.5% (active). Besides, the inhibition in assay [7] is 46.9% (active); in assay [8], 37.7% (active); in [9], 70.2% (active); in [10], 92.1% (active).
